This passage reports growth results from PubChem BioAssay (NCI).

Compounds without any hit were thinned out: in the full panel of roughly 83,000, 20% have a hit.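 48-hour exposure, single concentration, 96-well plates; percent growth endpoint where 0 means no net growth. Active: below 10.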 Values without a mark were called inactive. Calls of active or inactive are those of the source.

In this assay the test system is HL-60(TB) leukemia. The assay can be described thus: NCI-60 one-dose screen, 48 h (100 = growth as untreated, 0 = no growth, -100 = all killed). Particulars: 10 µM unless noted.

`CNC(=O)c1ccccc1CC1(O)c2ccccc2Oc2ccccc21`: the growth is 17.8%.
On to `CC(=O)OCC1CCC(COC(C)=O)CC1` (configuration not stated), for which the growth is 85.5%.
For `COC(=O)C1=C(C)NC(C)=C(C(=O)OC)C(N2C(=O)CCC2=O)C1` (configuration not stated) the value was 90.8%.
On to `CCCCCCC(=O)Nc1ncc(Cc2ccc(C)cc2)s1`, for which the growth was -18.2% (active).
For `CCOc1cc(/C=N\NC(=O)C[N+](C)(C)C)ccc1O` the value was 87.7%; for `C=C(C)[C@@H]1CC[C@]2(C(=O)OC)CC[C@]3(C)[C@H](CC[C@@H]4[C@@]5(C)C/C(=C/c6cccc(I)c6)C(=O)C(C)(C)[C@@H]5CC[C@]43C)[C@@H]12`, 97.6%; for `COc1nc2ccccc2cc1/C=[N+](\[O-])c1ccccc1`, -18.5% (active).
As for `S=CN1CCCCC1`, the figure is 102%.
As for `COc1cc(C=C2C(=O)NC(=S)NC2=O)cc(CN2CCCC2)c1O`, the figure is 108%; as for `COC(=O)C(C)NC1=C(Cl)C(=O)C(NC(C)C(=O)OC)=C(Cl)C1=O` (configuration not stated), 97.8%; as for `COc1ccc2c(c1)C(=O)c1c-2c(=O)n(CCCN(C)C)c2cc(OC)c(OC)cc12`, 74.8%.
For the molecule `CN1CCN(Cc2ccc(NC(=O)c3cncc(C#Cc4cncn5ccnc45)c3)cc2C(F)(F)F)CC1`, the growth is 20.2%.
For `c1ccc(-c2n(Cc3ccc4ccccc4n3)c3ccccc3[n+]2Cc2ccc3ccccc3n2)cc1` the value was -54% (active).
For `Cc1cc2c3c(cccc3c1)C(=O)c1ccccc1-2` the value was 101%; for `O=C(O)c1cc2c(s1)C(=O)c1sccc1C2=O`, 10.9%; for `O=C1O[C@@H](c2ccccc2Cl)[C@@H]2c3cc4c(cc3CCN12)OCO4`, 92.1%.
As for `O=C1c2ccccc2C(=O)c2c(Nc3ccc(CCO)cc3)ccc(O)c21`, the figure is 83.9%; as for `COc1cc(C(=O)/C=C/c2c(C(F)(F)F)nc3sccn23)cc(OC)c1OC`, -20% (active).
Consider `COc1ccc(-c2nc(-c3cn(C)c4ncccc34)cs2)cc1`, for which the growth is 13% [100 µM].
Consider `Cc1cc2c(cc1C)[n+](Cc1ccc3ccccc3n1)cn2Cc1ccc2ccccc2n1`, for which the growth is -49.8% (active).
As for `O=C(/C=C(/C=C/c1coc2ccccc12)OB(F)F)/C=C/c1coc2ccccc12`, the figure is 88.6%.
As for `CCN(CC)CCCNc1nc2ccccc2c2c(=O)c3cc(Cl)ccc3sc12`, the figure is 64.5%; as for `O=c1oc2c(cc1-c1ccccc1)c[n+]([O-])c1ccccc21`, 97.7%.
Regarding `O=C1NC(=O)/C(=C/c2ccc(Cl)cc2Cl)N1`, the growth is 97%.
As for `Nc1ccc(CC[C@H]2CCC/C=C/[C@@H]3C[C@H](O)C[C@H]3[C@H](O)/C=C/C(=O)O2)cc1`, the figure is -8.51% (active); as for `COc1ccc(/C=C2\COc3ccc(-c4ccccc4)cc3C2=O)c(OC)c1`, 56.9%; as for `COc1cc(C=O)ccc1OC1OC(COC(C)=O)C(OC(C)=O)C(OC(C)=O)C1OC(C)=O` (configuration not stated), 106%.
For `COc1cccc2c1O/C(=C\c1ccc([N+](=O)[O-])s1)C2=O` the value was 39%; for `CCCCCCCCCCCCCCCC(=O)NS(=O)(=O)OC[C@H]1O[C@@H](n2cnc3c(N)ncnc32)[C@H](O)[C@@H]1O`, -11.6% (active); for `COc1ccc(C(C)C=O)cc1` (configuration not stated), 96.9%.
As for `C=CCc1cc(Cl)cc2c(OC(C)=O)c(C(C)=O)c(-c3ccccc3)nc12`, the figure is 107%; as for `COc1ccc(C2SCC(=O)N2NC(=O)c2ccc(NC(=O)c3ccccn3)cc2)cc1OC` (configuration not stated), 110%.
With `Cc1cc(Cc2cc(C)cc(C(C)(C)C)c2O)c(O)c(C(C)(C)C)c1`, the growth is 59.3%.
For `CCC(c1ccc(OC)cc1)C(CC)c1ccc(O)c(CN2CCCC2)c1` (configuration not stated) the value was -45.9% (active).
As for `Cc1cc[c-]cc1.Fc1c[c-]c(-c2ccccn2)c(F)c1.[Pt+2].c1ccc(P(C[PH+](c2ccccc2)c2ccccc2)c2ccccc2)cc1`, the figure is -25.7% (active); as for `COc1ccc(/C=C2\CN(C(=O)CCN3CCC(=NO)CC3)C/C(=C\c3ccc(OC)cc3)C2=O)cc1`, -14.4% (active).
For the molecule `CCOc1ccccc1NC(=O)CCC(=O)OC`, the growth was 78.7%.
For the molecule `Cc1ccc(-c2nc3nc(-c4ccc(Br)cc4)nc(N4CCCNCC4)c3o2)cc1`, the growth is -47.3% (active).
For `Cc1nc(Nc2ccc(NC(=S)Nc3ccccc3)cc2)nc2nc(Nc3ccc(S(=O)(=O)O)cc3)[nH]c(=O)c12` the value was 132%; for `COc1cnc2c(c1)C(=O)c1c-2n(CCCNC2=NCCS2)c(=O)c2cc(Cl)ccc12`, -63.8% (active); for `O=NN(CCCl)C(=O)NCc1ccc(-c2ccc(CNC(=O)N(CCCl)N=O)cc2)cc1`, 88.6%.
For `COc1ccc(/C=C(\C#N)c2cc(OC)c3c(c2)OCO3)cc1` the value was -1.4% (active); for `Cn1cnc([N+](=O)[O-])c1/C=C1\Oc2ccc(Cl)cc2C1=O`, 60%; for `CC12CCC3C(CCC4CC(O)CCC43C)C1C/C(=C/O)C(=O)O2` (configuration not stated), 107%.
As for `O=C(NS(=O)(=O)c1ccc2ccccc2c1)n1cc(-c2ccncc2)c(-c2ccc(Cl)c(O)c2)n1`, the figure is 43.3%.
For the molecule `Fc1ccccc1-c1nc(-c2nc3cc(Cl)c(Cl)cc3[nH]2)c2ccccn12`, the growth is 81.6%.
For `CC(C)(C)CC(C)(C)Nc1c(-c2ccncc2)nc2cnccn12` the value was 102%; for `O=C(c1ccc(Cl)cc1)N1CCCCC1`, 98.7%.
As for `Cc1cc(O)c(=O)cc2c1C[C@H]1CC(C)(C)/C=C/C[C@]3(C)Oc4cc(=O)c(O)cc(C)c4C[C@H]3C[C@H](O)[C@@]1(C)O2`, the figure is -19.8% (active).
With `CS(=O)(=O)c1ccc(C(=O)N/N=C/c2ccccc2Cl)cc1`, the growth was 52.3%.
For `O=c1c2cc(F)ccc2sc2c(N3CCNCC3)nc3ccccc3c12` the value was -52% (active); for `CCOC(=O)C1=C(COCCN)NC(C)=C(C(=O)OC)C1c1ccccc1Cl` (configuration not stated), 95.5%; for `N#C/C(=C\c1ccc([N+](=O)[O-])cc1)n1nnc2cc(F)c(F)cc21`, -27% (active).
Turning to `COc1ccc(-c2nn(-c3cccc(Cl)c3)cc2-c2cc(-c3ccc(Br)cc3)[nH]c(=O)c2C#N)cc1`, the growth was 101%.
As for `c1ccc(OCc2nnc(-c3ccc(Oc4ccccc4)cc3)o2)cc1`, the figure is 99.6%; as for `Cc1cccc(NC(=O)CSc2nc3ccc([N+](=O)[O-])cc3[nH]2)c1`, 86.1%; as for `c1csc(-c2c3ccc(=[N+]4CCCCC4)cc-3oc3cc(N4CCCCC4)ccc23)c1`, -35.5% (active).
For `CC(=O)CC1CCCC1c1ccc2ccccc2c1` (configuration not stated) the value was 101%.
For `COc1cc(/C=N/n2c(CN3CCOCC3)nc3ccccc3c2=O)cc(OC)c1OC` the value was 98.1%; for `C=CCn1c(C)nc2ccc(Nc3nc(Nc4ccc5nc(C)n(CC=C)c5c4)c4ccccc4n3)cc21`, -63.2% (active); for `Cc1cc(NCc2cc(Nc3ccnc4cc(Cl)ccc34)ccc2F)nc(N2CCN(C)CC2)n1`, -46.6% (active).
On to `O=C(CC12CC3CC(CC(C3)C1)C2)NCCOCCOCCOCCNC(=O)c1cc2c(o1)C(=O)c1ccccc1C2=O`, for which the growth was -7.22% (active).
As for `O=S(=O)(Cc1ccccc1)c1ccccc1`, the figure is 96.5%; as for `O=C1CSC(=S)N1CCc1ccc(O)cc1`, 92%.
As for `COc1ccc(OC)c(NC(=O)c2cc3oc4ccccc4c3cc2O)c1`, the figure is 121%; as for `CCOC(=O)C1=C(N)Oc2c(sc3c(C)cccc23)C1c1ccc(F)cc1` (configuration not stated), -39.3% (active); as for `CCN(CC)CCOc1ccc2c(-c3ccccc3)c(-c3ccc(OC)cc3)c(=O)oc2c1`, 48.8%.
For `CC(C)c1cccc(C#N)c1` the value was 112%.
Consider `CCCCCCCCOC(=O)c1ccccn1`, for which the growth is 119%.
For `CCN(CC)c1ccc2nc3c4ccccc4c(=O)cc-3n(-c3ccccc3)c2c1` the value was -26.7% (active).
For `N#CCCN1C/C(=C/c2ccc(Br)cc2)C(=O)/C(=C/c2ccc(Br)cc2)C1` the value was 1.68% (active); for `COc1cc(C2C=C(C)N=C3SC=NN32)cc(OC)c1OC` (configuration not stated), 94.7%.
Take `COc1ccc(/C=C(\C#N)n2nnc3cc(F)c(F)cc32)cc1`: the growth is 13.8%.
Regarding `COC(=O)c1cc(-c2ccccc2)[nH]c1N/N=C/c1c(Cl)cccc1Cl`, the growth was -42.9% (active).
`CC(=O)Oc1ccc(Br)cc1C(=O)O`: the growth is 101%.
As for `COc1cc(C(C)n2cc(-c3ccccc3)nn2)ccc1OC1CCCC1` (configuration not stated), the figure is 53.1%.
With `O=Cc1ccc(O)c2ncccc12`, the growth is -69.3% (active).
As for `N#Cc1nc(-c2ccc(Cl)cc2)oc1S(=O)(=O)N1CCN(c2ccc(F)cc2)CC1`, the figure is 66.3%.
Regarding `O=[N+]([O-])c1cc([N+](=O)[O-])c(NN=C(c2ccc(O)cc2)c2ccc(O)cc2)cc1Cl`, the growth was 12.7%.
As for `Cc1ccc(N/N=C(/C(=O)c2ccc(Cl)cc2)c2nc(C)cc(=O)[nH]2)cc1`, the figure is 109%.
Take `CC12O[C@H](C[C@@H](OC(=O)c3ccccc3)[C@H]1O)n1c3ccccc3c3c4c(c5c6ccccc6n2c5c31)C(=O)NC4=O`: the growth is 96.9%.
As for `COc1ccccc1/C=C1\Oc2cc(OCCN3CCCC3)ccc2C1=O`, the figure is 97.1%; as for `CCOC(=O)C(=Cc1ccc(-c2ccccc2)cc1)C(=O)OCC`, -10.6% (active).
As for `C1=C(c2ccccc2)c2ccccc2C1`, the figure is 95.1%; as for `COc1cc(-c2nn(-c3ccccc3)cc2-c2ccnc(NCCNS(=O)(=O)c3ccc(Cl)cc3)n2)ccc1Cl`, -35.9% (active); as for `[N-]=[N+]=NCc1ncc(-c2ccc(C(F)(F)F)cc2)c(NC2CCCCCC2)n1`, 43.4% [50 µM].
Regarding `CCC(=O)Oc1ccc(/C(=C(\C)c2ccccc2)c2ccc(OCCN3CCCCC3)cc2)cc1`, the growth was 68.2%.
